RXFP1 ag: qHTS Assay for Agonists of the Relaxin Receptor RXFP1. Relaxin receptor 1 (Homo sapiens), Q9HBX9. AID 2676, 2010. HEK293T-RXFP1 cAMP TR-FRET, 30 min; response scale: percent of porcine relaxin response, buffer zero. 0.3% of 370,000 active. Potency, µM (highest dose often 57.5 µM), for the others: top-dose activation, most hits filed as activators; active = well fitted activation curve with a large enough effect; inconclusive = small, poorly fitted or top-dose-only effect; also: potency is read from the fitted curve at half-maximal effect; % is scaled to controls: 0 for no effect and ±100 for the full control effect; nearly all actives have a fitted effect of over 60% in size
Target sequence (Q9HBX9 whole entry, looked up): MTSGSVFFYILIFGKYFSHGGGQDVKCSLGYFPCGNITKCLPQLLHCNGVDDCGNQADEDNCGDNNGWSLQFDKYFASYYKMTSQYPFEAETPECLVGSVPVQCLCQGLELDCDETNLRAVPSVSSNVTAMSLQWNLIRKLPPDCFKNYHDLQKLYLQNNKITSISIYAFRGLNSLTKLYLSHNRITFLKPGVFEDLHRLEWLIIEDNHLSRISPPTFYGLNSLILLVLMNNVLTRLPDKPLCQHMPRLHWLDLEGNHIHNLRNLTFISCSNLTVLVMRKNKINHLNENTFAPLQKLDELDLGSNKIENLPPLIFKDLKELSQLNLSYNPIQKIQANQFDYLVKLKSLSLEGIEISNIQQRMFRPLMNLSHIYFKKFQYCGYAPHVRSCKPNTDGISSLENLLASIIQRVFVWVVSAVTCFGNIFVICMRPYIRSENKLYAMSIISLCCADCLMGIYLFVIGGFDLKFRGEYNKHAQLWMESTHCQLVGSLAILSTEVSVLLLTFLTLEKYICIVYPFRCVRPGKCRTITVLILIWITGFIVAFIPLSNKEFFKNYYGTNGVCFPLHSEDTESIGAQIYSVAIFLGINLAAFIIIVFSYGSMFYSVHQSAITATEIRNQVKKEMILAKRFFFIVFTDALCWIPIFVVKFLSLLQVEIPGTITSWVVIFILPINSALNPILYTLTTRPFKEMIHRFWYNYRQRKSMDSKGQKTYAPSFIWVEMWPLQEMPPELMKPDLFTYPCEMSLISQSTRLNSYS
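cAMP rise read by TR-FRET after 30 min, 37C compound exposure (up to 58 uM) in RXFP1-transfected HEK293 cells with Ro 20174 present. EC50 from Hill-equation fits, with 29 nM porcine relaxin as 100% and buffer as basal.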
RXFP1 antag: qHTS Assay for Antagonists of the Relaxin Receptor RXFP1. Relaxin receptor 1 (Homo sapiens), Q9HBX9. HEK293-RXFP1, relaxin-stimulated cAMP HTRF, 30 min; active compounds read low. activity change, negative = inhibition, % at 57.5 µM. 0.59% of 350,000 active;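 active = activity change of -60% or lower, but not beyond a set lower limit; inconclusive = change between -60% and -40%, or beyond the set limit; inactive = change above -40%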; also: % is scaled to controls: 0 for no effect and ±100 for the full control effect
ClpP mod: qHTS Assay for Activators of ClpP; ATP-dependent Clp protease proteolytic subunit (Bacillus subtilis (strain 168)), P80244; purified B. subtilis ClpP, FRET peptide cleavage, 20 min; Potency, µM (titrated, usually from 57.5 µM), for the others: at the top dose activity change, negative = active; 1.9% of 340,000 active; AID 651965, 2013; active = well fitted falling curve with a large enough effect; inconclusive = small, poorly fitted or top-dose-only effect; inactive = no such curve, though single readings can be large or run the other way; also: potency is read from the fitted curve at half-maximal effect; the source files actives as falling curves though it sought activators and does not explain the sign; nearly all actives have a fitted effect of over 65% in size
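Purified B. subtilis ClpP, 10 microg/mL final in Tris/HCl pH8 with KCl, BSA, glycerol and Tween-20, cleaved an Abz/nitrotyrosine-quenched decapeptide. Fluorescence (ex 320, em 430) was read at 0 and 20 min at room temperature. Delta was normalized to 5.8 microM ADEP and DMSO/no-enzyme controls.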
gsp agonist: qHTS for Agonist of gsp, the Etiologic Mutation Responsible for Fibrous Dysplasia/McCune-Albright Syndrome: qHTS; 0.13% of 340,000 active; Potency, µM (titrated, usually from 76.9 µM), for the others: at the highest dose activation (cAMP increase), actives largely listed as activators; gsp mutant cells, cAMP HTRF, 30 min; active = well fitted activation curve with a large enough effect; inconclusive = small, poorly fitted or top-dose-only effect, or another doubt; inactive = no such curve, though single readings can be large or run the other way; cell line not stated here;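 also: phosphodiesterase inhibitor Ro 20-1724 added with compounds to block cAMP breakdown; potency is read from the fitted curve at half-maximal effect; nearly all actives have a fitted effect of over 60% in size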
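Cells in DMEM/10% FBS with G418 were pretreated with compounds in DMSO plus […] (300 uM stock) for 30 min at 37C. cAMP was measured by HTRF (cAMP-d2 plus anti-cAMP antibody-K) after 30 min at room temperature.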
gsp antag: qHTS for Antagonists of gsp, the Etiologic Mutation Responsible for Fibrous Dysplasia/McCune-Albright Syndrome: qHTS. gsp-mutant cells, cAMP HTRF, 30 min. Potency, µM (doses to about 76.9 µM), inactives show at the highest dose activity change, negative = inhibition, usual class: inhibitors. 0.4% of 340,000 active. AID 624288, 2012; calls by dose curve; cell line not stated here;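 also: intracellular cAMP measured with PDE inhibitor Ro 20-1724 present during compound exposure; potency is read from the fitted curve at half-maximal effect; % is scaled to controls: 0 for no effect and ±100 for the full control effect; nearly all actives have a fitted effect of over 65% in size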
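Cells, 2000/well, grown 16–24 h in DMEM 10% FBS with 0.5 mg/ml G418, then compounds plus […] (300 uM addition stock), 30 min at 37C. cAMP read by HTRF (cAMP-d2 and anti-cAMP antibody-K in lysis buffer) after 30 min RT.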
pAkt inh: HTS Assay for Inhibitors of Akt Phophorylation: Primary Screen; Neuro2A IGF-stimulated pAkt S473 HTRF, 20 min; active compounds read low; 0.32% of 360,000 active; AID 651550, 2012; activity change, % for hits at 50 µM; in the data active = activity change below about -80%; inconclusive = mostly about -51% to -80%; also: % is scaled to controls: 0 for no effect and ±100 for the full control effect
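Neuro2A cells (4,500/well, DMEM with 0.5% FBS) were treated with compound at a single 50 µM final concentration, stimulated with 6 nM IGF for 20 min at 37 °C, and lysed. Phospho-Akt Ser473 was read by HTRF as 665/615 ratio ×10^4.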
An asterisk follows results filed as active; [ ] = dose if it differs, or a comment. Sampled rows, rich in hits. Any-hit rate of the full collection: about 2.7%.

For COCc1cc(C)n(CC(=O)Nc2ccc(Cl)cc2Cl)c(=O)c1C#N the results were RXFP1 ag 24%, RXFP1 antag -19, ClpP mod 25µM*, gsp agonist inconclusive, gsp antag 9% and pAkt inh inactive.
Nc1c(S(=O)(=O)c2ccccc2)c2nc3ccccc3nc2n1Cc1ccco1 was read as RXFP1 ag 0%, RXFP1 antag -1, ClpP mod 16µM*, gsp agonist -1%, gsp antag -13% and pAkt inh inactive.
CCCCN(C(=O)C1CC(=O)N(Cc2ccc(C)cc2)C1)c1c(N)n(CCCC)c(=O)[nH]c1=O (stereo not given) was read as RXFP1 ag -1%, RXFP1 antag -10, ClpP mod 22µM*, gsp agonist -9%, gsp antag 5% and pAkt inh inactive.
Cc1ccsc1C1Nc2ccccc2C(=O)N1O (stereo not given) was read as RXFP1 ag 0%, RXFP1 antag -13, ClpP mod -2%, gsp agonist 13%, gsp antag -1% and pAkt inh inactive.
For CCN1CCCC1CNC(=O)c1cc2c(C)nc3ccccc3c2o1 (stereo not given) the results were RXFP1 ag -1%, RXFP1 antag 3, ClpP mod 25µM*, gsp agonist 0%, gsp antag 7% and pAkt inh inactive.
For CCOC(=O)Cc1c(C)c2c(C)[nH]nc2oc1=O the results were RXFP1 ag 1%, RXFP1 antag -3, ClpP mod -30%, gsp agonist 7%, gsp antag 8% and pAkt inh inactive.
Screening CCOc1ccc2oc(C(=O)OCC(=O)N3CC(C)OC(C)C3)c(C)c2c1 (stereo not given) returned RXFP1 ag -1%, RXFP1 antag -10, ClpP mod 4%, gsp agonist -2%, gsp antag -7% and pAkt inh inactive.
Screening CC1CCN(S(=O)(=O)c2ccc3[nH]cc(C(=O)NCc4ccc(F)cc4)c(=O)c3c2)CC1 returned RXFP1 ag inconclusive and ClpP mod -2%.
O=C(CCn1c(=S)[nH]c2cc3c(cc2c1=O)OCO3)NCc1ccccc1Cl was read as RXFP1 ag inconclusive, RXFP1 antag -70*, ClpP mod -1%, gsp agonist 23%, gsp antag 19% and pAkt inh inactive.
`CCN(CC)S(=O)(=O)c1ccc2nc(CCl)[nH]c2c1` gave RXFP1 ag 0%, RXFP1 antag -18, ClpP mod 14µM*, gsp agonist -1%[15.4 µM], gsp antag 6% and pAkt inh inactive.
Screening COc1ccc(S(=O)(=O)N2CCCOC2CNC(=O)C(=O)NCCCN2CCOCC2)cc1C (stereo not given) returned RXFP1 ag 0%, RXFP1 antag -25, ClpP mod 0%, gsp agonist 0%[15.4 µM], gsp antag 14% and pAkt inh inactive.
Cc1ccc(SC(=O)c2c(C)noc2-c2cc(C)on2)cc1 was read as RXFP1 ag 7%, RXFP1 antag -15, gsp agonist 15%, gsp antag -2% and pAkt inh inactive.
`Cc1ccc(/C=C/C(=O)O)cc1S(=O)(=O)NCCCO` gave RXFP1 ag 3%, RXFP1 antag -2, ClpP mod -2%, gsp agonist 4%, gsp antag 4% and pAkt inh inactive.
`COCCNC(=O)c1ccc(Cn2c(=S)[nH]c3cc4c(cc3c2=O)OCO4)cc1` gave RXFP1 ag 3%, RXFP1 antag -104*, ClpP mod -4%, gsp agonist -5%, gsp antag -1% and pAkt inh inactive.
For CC1(C)CCCN(C(=O)c2coc(=O)c(Br)c2)C1 the results were RXFP1 ag 1%, RXFP1 antag 0, ClpP mod 25µM*, gsp agonist inconclusive, gsp antag 15% and pAkt inh inactive.
For CCn1c(SCC(=O)Nc2ccc(OC)cc2)nc2c1c(=O)n(C)c(=O)n2C the results were RXFP1 ag 30%, RXFP1 antag 4, gsp agonist 11%[15.4 µM], gsp antag 6% and pAkt inh inactive.
O=C1c2ccccc2NC(c2ccncc2)N1c1ccccn1 (stereo not given) was read as RXFP1 ag 2%, RXFP1 antag 16, ClpP mod 28µM*, gsp agonist -29%, gsp antag 7% and pAkt inh inactive.
CCOC(=O)C1=C(COC(=O)Cc2ccc(Br)cc2)NC(=O)NC1C (stereo not given) was read as RXFP1 ag -3%, RXFP1 antag -9, ClpP mod 0%, gsp agonist -57%, gsp antag 3% and pAkt inh inactive.
Screening Cc1ccc(NC(=O)c2ccc(NC(=O)N3CCSc4ncccc43)cc2)c(Cl)c1 returned RXFP1 ag 10%, RXFP1 antag -9 and ClpP mod 28µM*.
`CC1(C)Cc2ccccc2-c2nc(NCCO)n(-c3ccccc3)c(=O)c21` gave RXFP1 ag 4%, RXFP1 antag -1, ClpP mod inconclusive, gsp agonist 10%, gsp antag -7% and pAkt inh inactive.
`CC(=O)c1c(C)oc2ccc(NS(=O)(=O)c3ccc(F)cc3C)cc12` gave RXFP1 ag -3%, RXFP1 antag -8, gsp agonist 12%[15.4 µM], gsp antag 25µM* and pAkt inh inactive.
Screening CCOc1ccccc1NC(=O)CSc1ccc2nnc(-c3cccnc3)n2n1 returned RXFP1 ag inconclusive, RXFP1 antag -2, gsp agonist 24%[15.4 µM], gsp antag 3% and pAkt inh inactive.
Screening COc1ccc(N(Cc2cccs2)C(=O)c2ccc(C(C)(C)C)cc2)cc1 returned RXFP1 ag -1%, RXFP1 antag -73* and ClpP mod 0%.
For COc1cc(/C(C)=N/NC(=O)c2ccc(CSc3nncn3C)cc2)cc(OC)c1OC the results were RXFP1 ag -4%, RXFP1 antag -15, ClpP mod -1%, gsp agonist 1%[15.4 µM], gsp antag 4% and pAkt inh inactive.
For ON=C1c2ccccc2-c2cc(Br)ccc21 the results were RXFP1 antag -19, ClpP mod 1%, gsp agonist 6%, gsp antag 8% and pAkt inh inactive.
